Compound activity deposited in PubChem BioAssay by National Center for Advancing Translational Sciences (NCATS).
This is a sample that favours compounds with a hit; in the whole collection about 6.1% have one here.
D1 antagonist – blocks dopamine activation of the human D1 receptor; activity change, negative = inhibition, % at 10 µM; hit rate 3.2% among 360,000; HEK293 TREx D1 cells, calcium flux, dopamine EC80; hits give low values; P21728; in the data active = activity change below about -30%
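HEK293 T-REx cells expressing inducible, force-coupled D1 receptor; no-wash Ca dye, 30–90 min RT. Cmpd → 180 s read at 1 Hz → EC80 DA → 180 s read.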
DRD3 antagonist – blocks the human D3 dopamine receptor; hit rate 2.5% among 360,000; AID 652054; max response, negative = inhibition, %; D3R cells, DiscoveRx beta-arrestin luminescence, antagonist mode; hits give low values; in the data active = max response below about -50%
Target sequence (P35462 whole entry, looked up): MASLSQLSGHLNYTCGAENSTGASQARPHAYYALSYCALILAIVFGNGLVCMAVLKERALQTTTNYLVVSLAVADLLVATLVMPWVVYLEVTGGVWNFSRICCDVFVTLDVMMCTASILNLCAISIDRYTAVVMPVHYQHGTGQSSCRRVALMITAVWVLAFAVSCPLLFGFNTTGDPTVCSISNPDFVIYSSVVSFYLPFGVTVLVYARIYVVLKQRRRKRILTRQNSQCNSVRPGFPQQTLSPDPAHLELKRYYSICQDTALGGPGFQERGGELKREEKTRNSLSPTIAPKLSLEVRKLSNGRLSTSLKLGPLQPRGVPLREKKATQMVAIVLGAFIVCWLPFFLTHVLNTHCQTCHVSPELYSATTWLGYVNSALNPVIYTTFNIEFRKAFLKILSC
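Cells plated overnight at 1500 cells/well, then exposed to library compounds with dopamine controls for 90 minutes at 37 degrees C. DiscoveRx reagent added for 30–60 minutes at room temperature; luminescence read, quantitative HTS format.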
D3 ag – D3 dopamine receptor (human) agonism; D3R DiscoveRx beta-arrestin cells, luminescence, 90 min; AID 652048; P35462; max activation, %; hit rate 0.58% among 410,000; in the data active = max activation above about 30%
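Agonist-mode cell screen: cells plated at 1500/well and incubated overnight at 37 °C, then exposed to library compounds for 90 min at 37 °C. Detection reagent was added for 30–60 min at room temperature, and luminescence was read.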
D1 agonist – agonists of human D1 dopamine receptor | HEK293 T-REx D1 cells, calcium flux, agonist mode | activation, % at 2 µM | hit rate 1% among 360,000 | AID 504660; in the data active = activation above about 30%
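Tetracycline-induced HEK293 TREx D1 cells, force-coupled to calcium signalling, were dye-loaded with a no-wash calcium kit. Compound was pin-added after a 10 s baseline. Fluorescence was read kinetically at 1 cycle/s for 180 s, with calcium rises flagged as agonism.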
D1 potentiator – human D1 dopamine receptor positive modulation; P21728; HEK293 TREx D1 cells, calcium flux, dopamine EC20 potentiation; potentiation, % at 10 µM; hit rate 0.036% among 360,000; AID 504651; in the data active = potentiation above about 30%
ERG-DNA inh – ERG Ets/DNA interaction inhibition | P11308 | fluorescence polarization, His-ERG Ets domain / labelled DNA | Potency, µM (series often up to 76.9 µM), most hits filed as inhibitors | hit rate 0.028% among 370,000; active = well fitted inhibition curve with a large enough effect in the polarisation, with a control signal flat; the % refers to the polarisation;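 note: polarization taken with two DNA probes labelled with fluorescein and Texas red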
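His-tagged ERG Ets domain (1 uM in the protein solution; 300mM KCl, 50mM Tris-HCl, 1mM EDTA, 1mM DTT, pH 7.5) received compound, then a probe mix of 5 nM fluorescein-DNA and 100nM Texas-615-DNA. Fluorescence polarization was read for both dyes.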
Numbers stand for hits.

COC(=O)c1c(NC(=O)c2ccccc2)sc2c1CC(C)(C)NC2(C)C was read as D1 antagonist -31, DRD3 antagonist inactive, D3 ag inactive, D1 agonist inactive, D1 potentiator inactive and ERG-DNA inh inactive.
For CCOC(=O)N1CCC2(CC1)C(C#N)=C(N)Oc1n[nH]c(CSc3ccc(C)cc3)c12 the results were D1 antagonist -39, DRD3 antagonist inactive, D3 ag inactive, D1 agonist inactive, D1 potentiator inactive and ERG-DNA inh inactive.
Screening C/C=C/C=C/C(=O)Nc1cccc(C2=NOC3(C2)C[C@H](C(N)=O)N(C(=O)CC(c2ccccc2)c2ccccc2)C3)c1 (stereo partly specified) returned D1 antagonist inactive, D1 agonist inactive and D1 potentiator inactive.
Screening CCN(Cc1ccccc1)C(c1cccs1)c1nnnn1C1CCCCC1 (stereo unspecified) returned D1 antagonist inactive, DRD3 antagonist inactive, D3 ag inactive, D1 agonist inactive, D1 potentiator inactive and ERG-DNA inh inactive.
For CC(C)(C)OC(=O)N1CCC(c2c(C(=O)N3CCN(c4ncccn4)CC3)cnn2-c2ccc(F)cc2F)CC1 the results were D1 antagonist inactive, D3 ag inactive, D1 agonist inactive, D1 potentiator inactive and ERG-DNA inh inactive.
Screening Cc1nc2ccccc2cc1C(=O)N(C)Cc1ccccc1 returned D1 antagonist inactive, DRD3 antagonist inactive, D3 ag inactive, D1 agonist inactive, D1 potentiator inactive and ERG-DNA inh inactive.
Screening Cc1ccc(C(=O)NNC(=O)c2ccncc2)cc1S(=O)(=O)N1CCOCC1 returned D1 antagonist inactive, DRD3 antagonist inactive, D3 ag inactive, D1 agonist inactive, D1 potentiator inactive and ERG-DNA inh inactive.
Screening CCC1C/C(=C/c2ccco2)C(=O)/C(=C/c2ccco2)C1 (stereo unspecified) returned D1 antagonist inactive, D1 agonist 37 and D1 potentiator inactive.
O=C(N/N=C\c1cccc(F)c1)c1ccc(Cn2cc(Br)c([N+](=O)[O-])n2)o1 was read as D1 antagonist inactive, DRD3 antagonist -87, D3 ag inactive, D1 agonist inactive, D1 potentiator inactive and ERG-DNA inh inactive.
For COc1ccc(C(CNC(=O)CN(C)S(=O)(=O)c2ccc(C)cc2)N2CCCC2)cc1 (stereo unspecified) the results were DRD3 antagonist -99, D3 ag inactive and ERG-DNA inh inactive.
`CS(=O)(=O)c1ccc2nc(NC(=O)C3CC(=O)N(c4ccccc4)C3)sc2c1` (stereo unspecified) gave D1 antagonist inactive, DRD3 antagonist inactive, D3 ag inactive, D1 agonist inactive, D1 potentiator inactive and ERG-DNA inh inactive.
`Cc1cc(=O)n(C(NC(=O)c2ccccc2)C(=O)c2ccccc2)cn1` (stereo unspecified) gave D1 antagonist inactive, DRD3 antagonist inactive, D3 ag 65, D1 agonist inactive, D1 potentiator inactive and ERG-DNA inh inactive.
`COc1cc(OC)c(OC)cc1CNC(=O)c1ccc(COc2ccccc2)cc1` gave D1 antagonist inactive, DRD3 antagonist inactive, D3 ag 30.9, D1 agonist inactive, D1 potentiator inactive and ERG-DNA inh inactive.
`Cc1[nH]n(-c2ccccc2)c(=O)c1C(c1cccc([N+](=O)[O-])c1O)c1c(C)[nH]n(-c2ccccc2)c1=O` gave D1 antagonist inactive, DRD3 antagonist -70, D3 ag inactive, D1 agonist inactive, D1 potentiator inactive and ERG-DNA inh inactive.
O=C(CN1CCN(C2CCCCC2)CC1)Nc1ccc(Br)cc1 was read as D1 antagonist inactive, DRD3 antagonist -53, D3 ag inactive, D1 agonist inactive, D1 potentiator inactive and ERG-DNA inh inactive.
Cc1ccc(SCCOCCN2CCc3ccccc3C2)cc1 was read as D1 antagonist inactive, DRD3 antagonist -105, D3 ag inactive, D1 agonist inactive, D1 potentiator inactive and ERG-DNA inh inactive.
`CC(C)CNS(=O)(=O)c1ccc(OCC(=O)Nc2ccc3c(c2)OCCO3)cc1` gave D1 antagonist inactive, DRD3 antagonist inactive, D3 ag inactive, D1 agonist inactive, D1 potentiator inactive and ERG-DNA inh inactive.
`Cc1ccc(CN2CCN(CC3CC4C=CC3C4)CC2)cc1` (stereo unspecified) gave D1 antagonist inactive, DRD3 antagonist -59.9, D3 ag inactive, D1 agonist inactive, D1 potentiator inactive and ERG-DNA inh inactive.
For Cc1cccc(NC(=O)CSc2nc3ccccc3nc2N2CC(C)OC(C)C2)c1 (stereo unspecified) the results were D1 antagonist inactive, DRD3 antagonist inactive, D3 ag inactive, D1 agonist inactive, D1 potentiator inactive and ERG-DNA inh inactive.
`O=C(CCn1c(=O)c2cccn2c2ccc(F)cc21)NCCc1ccc(Cl)cc1` gave D1 antagonist inactive, D3 ag inactive, D1 agonist inactive, D1 potentiator inactive and ERG-DNA inh inactive.
Cc1ccc(C(c2ccc(C)o2)c2cccc([N+](=O)[O-])c2O)o1 was read as D1 antagonist inactive, DRD3 antagonist -73, D3 ag inactive, D1 agonist inactive, D1 potentiator inactive and ERG-DNA inh inactive.
Screening OC(COc1ccc(Cl)cc1)CN1CCN(c2cccc(Cl)c2)CC1 (stereo unspecified) returned D1 antagonist inactive, DRD3 antagonist inconclusive, D3 ag inactive, D1 agonist inactive, D1 potentiator inactive and ERG-DNA inh inactive.
Screening COC(=O)c1ccc(OCC2c3cc(OC)c(OC)cc3CCN2C(=O)c2cccc(C)c2)cc1 (stereo unspecified) returned D1 antagonist -33, D3 ag inactive, D1 agonist inactive, D1 potentiator inactive and ERG-DNA inh inactive.
`COc1cc(Cl)c(C)cc1NC(=O)c1nn(-c2ccc(C)cc2)c(=O)n(C)c1=O` gave D1 antagonist -98, D3 ag inactive, D1 agonist inactive, D1 potentiator inactive and ERG-DNA inh inactive.
Screening COCCN(C(=O)c1csnn1)C(C(=O)NC1CCCC1)c1ccc(C)cc1 (stereo unspecified) returned D1 antagonist inactive, DRD3 antagonist inactive, D3 ag inactive, D1 agonist inactive and ERG-DNA inh inactive.
Screening Cc1ccc(C(=O)Oc2coc(CSc3nnc(NC(=O)C4CC4)s3)cc2=O)cc1C returned D1 antagonist inactive, DRD3 antagonist inactive, D3 ag inactive, D1 agonist inactive, D1 potentiator inactive and ERG-DNA inh inactive.
For CC1=CC2=NC(=O)/C(=C/c3coc4ccc(Cl)cc4c3=O)C(=N)N2O1 the results were D1 antagonist inactive, DRD3 antagonist inactive, D3 ag inactive, D1 agonist 231, D1 potentiator inactive and ERG-DNA inh inactive.
Screening O=C(/C=C/c1cccs1)N1CCC2(CC1)Oc1ccc(Cl)cc1C(=O)C21CC(c2cccnc2)=NO1 (stereo unspecified) returned D1 antagonist inactive, DRD3 antagonist inactive, D3 ag 37, D1 agonist inactive, D1 potentiator inactive and ERG-DNA inh inactive.
N#CC1=C2SCN(Cc3ccco3)CN2C(=O)CC1c1c(F)cccc1Cl (stereo unspecified) was read as D1 antagonist inactive, DRD3 antagonist inactive, D3 ag inactive, D1 agonist inactive, D1 potentiator inactive and ERG-DNA inh inactive.
Screening Cc1cc(C)n2cc(CSc3nnc(N)s3)nc2n1 returned D1 antagonist inactive, DRD3 antagonist -53, D3 ag inactive, D1 agonist inactive, D1 potentiator inactive and ERG-DNA inh inactive.
